Measured values reported in PubChem BioAssay (NCI).
The panel holds about 79,000 compounds, 15% with a hit somewhere; the sample as a whole holds those more often. The source made the active and inactive calls. Rule as the data show it: active = growth inhibition above about 70%; inactive = the rest.

Tests used:
[1] = NCI Yeast Anticancer Drug Screen. Data for the rad50 strain (AID 155);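 also: 0% = growth of vehicle-only cultures of the same strain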; conditions: S. cerevisiae rad50 strain growth inhibition, hits give high values
Method in brief: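 Cells are treated with compound, grown, and their growth is then scored against vehicle-only cultures of the same repair-deficient yeast strain.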

[2] = NCI Yeast Anticancer Drug Screen. Data for the mec2-1 strain (AID 157); conditions: S. cerevisiae mec2-1 strain, hits give high values
Method in brief: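 Vehicle-treated cultures served as reference for growth inhibition of compound-exposed mec2-1 yeast.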

[3] = NCI Yeast Anticancer Drug Screen. Data for the sgs1 mgt1 strain (AID 161);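 also: 0% = growth of cultures given vehicle only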; conditions: S. cerevisiae sgs1 mgt1 strain, hits give high values
Method in brief: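 Read-out: growth inhibition vs vehicle controls. Cells: mutant yeast strain deficient in DNA damage repair.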

[4] = NCI Yeast Anticancer Drug Screen. Data for the cln2 rad14 strain (AID 165);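 also: 0% = growth equal to vehicle treated cultures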; conditions: S. cerevisiae cln2 rad14 strain, hits give high values
Method in brief: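 Each compound was tested on cln2 rad14 yeast. Inhibition of growth was calculated against vehicle-exposed controls.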

[5] = NCI Yeast Anticancer Drug Screen. Data for the bub3 strain (AID 167); conditions: S. cerevisiae bub3 mutant strain, hits give high values
Method in brief: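 Part of a panel of yeast mutants defective in DNA damage repair or cell cycle regulation. Each strain is grown with compound, and inhibition is calculated relative to solvent-treated cultures.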

[6] = NCI Yeast Anticancer Drug Screen. Data for the mlh1 rad18 strain (AID 175); conditions: S. cerevisiae mlh1 rad18 strain growth inhibition, hits give high values
Method in brief: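 Vehicle-treated cultures served as the reference for growth inhibition in a yeast strain carrying DNA damage repair alterations exposed to each compound.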

[7] = at 5.0 µM (retest, dose inferred, filed as 0.5)
[8] = at 50.0 µM (retest, dose inferred, filed as 5.0)

Measured: growth inhibition

O=C1c2ccccc2C(O)(c2ccccc2)N1c1ccc([N+](=O)[O-])cc1 (stereo not drawn)
active: [1]; [8] 99% | [1]; at 50.0 µM 99% | [2]; [8] 100% | [2]; at 50.0 µM 99.3% | [3]; [8] 99% | [3]; at 50.0 µM 99.3% | [4]; [8] 99% | [4]; at 50.0 µM 98.9% | [5]; [8] 99% | [5]; at 50.0 µM 99% | [6]; [8] 99% | [6]; at 50.0 µM 99.3%
inactive: [1]; [7] 7% | [2]; [7] 10% | [3]; [7] 0% | [4]; [7] -3% | [5]; [7] -2% | [6]; [7] 5%

C/C(C=C(C#N)C#N)=C\c1ccc([N+](=O)[O-])cc1
inactive: [1]; [7] -9% | [1]; [8] 67% | [2]; [7] -16% | [2]; [8] 67% | [3]; [7] -1% | [3]; [8] 40% | [3]; at 50.0 µM 64.8% | [4]; [7] 36% | [4]; [8] 60% | [4]; at 50.0 µM 55.5% | [5]; [7] 15% | [5]; at 50.0 µM 64.8% | [6]; [7] -3% | [6]; at 50.0 µM 67.3%
active: [1]; at 50.0 µM 78.2% | [2]; at 50.0 µM 70.4% | [5]; [8] 81% | [6]; [8] 89%

COc1ccccc1C1C(Cl)C(=O)N1n1cnc2ccccc2c1=O (stereo not drawn)
active: [1]; at 50.0 µM 83.9% | [3]; at 50.0 µM 84.5% | [5]; at 50.0 µM 83.2% | [6]; at 50.0 µM 76.8%
inactive: [1]; [7] -12% | [1]; [8] -12% | [2]; [7] -29% | [2]; [8] 7% | [2]; at 50.0 µM 49.4% | [3]; [7] -11% | [3]; [8] 2% | [4]; [7] 15% | [4]; [8] 16% | [4]; at 50.0 µM 62.3% | [5]; [7] 9% | [5]; [8] 55% | [6]; [7] -5% | [6]; [8] -3%

CCOC(=O)C(NC(C)=O)[CH](c1ccccc1)[Sn]([c]1ccccc1)([c]1ccccc1)[c]1ccccc1 (stereo not drawn)
inactive: [1]; [7] 3% | [2]; [7] -7% | [3]; [7] -10% | [4]; [7] -19% | [5]; [7] -13% | [6]; [7] 2%
active: [1]; [8] 92% | [1]; at 50.0 µM 94.4% | [2]; [8] 96% | [2]; at 50.0 µM 97.5% | [3]; [8] 95% | [3]; at 50.0 µM 99.1% | [4]; [8] 92% | [4]; at 50.0 µM 94% | [5]; [8] 96% | [5]; at 50.0 µM 96.2% | [6]; [8] 95% | [6]; at 50.0 µM 96.7%

FC(F)(F)c1cccc(COCCN2CCN(Cc3cccc(C(F)(F)F)c3)CC2)c1
inactive: [1]; [7] 36% | [2]; [7] 26% | [3]; [7] 46% | [4]; [7] 33% | [5]; [7] 29% | [6]; [7] 21%
active: [1]; [8] 98% | [1]; at 50.0 µM 97.7% | [2]; [8] 98% | [2]; at 50.0 µM 99.1% | [3]; [8] 99% | [3]; at 50.0 µM 99.1% | [4]; [8] 99% | [4]; at 50.0 µM 96.5% | [5]; [8] 98% | [5]; at 50.0 µM 98.2% | [6]; [8] 98% | [6]; at 50.0 µM 99%

C(=C\[n+]1ccc2ccccc2c1)/c1ccccc1
active: [1]; at 50.0 µM 80% | [6]; at 50.0 µM 74.9%
inactive: [1]; [7] -3% | [1]; [8] 35% | [2]; [7] -2% | [2]; [8] 12% | [2]; at 50.0 µM 26.9% | [3]; [7] -4% | [3]; [8] 38% | [3]; at 50.0 µM 68.7% | [4]; [7] -3% | [4]; [8] -3% | [4]; at 50.0 µM 42.5% | [5]; [7] -5% | [5]; [8] 27% | [5]; at 50.0 µM 8% | [6]; [7] 10% | [6]; [8] 10%
